FMDV antiviral = foot and mouth disease virus antiviral activity; FMDV antiviral cell-based qHTS; Potency, µM (titrated, usually from 57.9 µM), for the others: at the top dose activity change, negative = inhibition, usual class: inhibitors; 1.2% of 410,000 active; calls by dose curve; tested in HEK293T cells; also: read-out not given here; potency is read from the fitted curve at half-maximal effect; nearly all actives have a fitted effect of over 45% in size
MARV entry inh = inhibitors of Marburg virus binding or cell entry; Marburg virus pseudotyped entry inhibition, cell reporter; Potency, µM (highest dose often 37.8 µM), for inactives: top-dose activity change, negative = inhibition, most hits filed as inhibitors; 1.8% of 300,000 active; calls by dose curve; tested in HEK293 cells; also: potency is read from the fitted curve at half-maximal effect
HCV inhibitor = inhibitors of hepatitis C virus infection; Huh7.5.1 HCVcc-Cre infection, luciferase reporter, 44 h; Potency, µM (titrated, usually from 41.8 µM), for the others: top-dose activity change, negative = inhibition, usual class: inhibitors; 3.4% of 340,000 active; AID 651820; active = well fitted inhibition curve with a large enough effect; inconclusive = small, poorly fitted or top-dose-only effect, or another doubt; inactive = no such curve, though single readings can be large or run the other way; also: potency is read from the fitted curve at half-maximal effect
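Cells (1,000/well) were plated 4 h before compound, then infected with HCVcc-Cre virus (~0.5 moi). After 44 h further culture, infection was read as luciferase luminescence following a 15 min substrate incubation at room temperature.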
HCMV inh = blocks human cytomegalovirus replication. HFF cells, HCMV-luciferase reporter, 72 h; hits give low values. activity change, negative = inhibition, % at 57.5 µM. 4.5% of 410,000 active; in the data active = activity change below about -60%; inconclusive = no clear call, values can overlap the other calls; inactive = above about -39%
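Inhibition of viral replication was scored as loss of reporter luminescence in HFFs infected with HCMV-luciferase (MOI 1 PFU/cell) for 72 h; compounds tested at 2 doses, normalized to buffer and Salinomycin controls.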
LASV entry inh = Lassa virus entry inhibition | 1.2% of 300,000 active | Potency, µM (series often up to 37.9 µM), inactives show at the top dose activity change, negative = inhibition, most hits filed as inhibitors | AID 540256 | Lassa virus pseudotype entry inhibition, cell reporter; calls by dose curve; tested in HEK293 cells; also: potency is read from the fitted curve at half-maximal effect; nearly all actives have a fitted effect of over 50% in size
The depositor's hits bear a star; ? = inconclusive; . = no result given; [ ] = another dose, or the depositor's remark. Shown are actives, neighbours in structure and some others; about 7.9% of the full set was active somewhere. % is scaled to controls: 0 for no effect and ±100 for the full control effect.

SMILES | FMDV antiviral | MARV entry inh | HCV inhibitor | HCMV inh | LASV entry inh
O=C(O)CC1(CC(=O)Nc2cccc(C(=O)O)c2)CCCC1 | 3% | . | 1% | -102* | .
CC(=O)Nc1ccc(NC(=O)COC(=O)c2ccc(S(=O)(=O)N(C)c3ccccc3)cc2)cc1 | -8% | . | 13% | -100* | .
Cc1cc(NC(=O)CN(C)S(=O)(=O)c2ccc3c(c2)CCC(=O)N3)ccc1Br | 14µM* | ? | . | ? | -28%[46.1 µM]
CCCSc1ccc2nc(NC(=O)OC)[nH]c2c1 | 41% | ? | -21% | -20 | 2.1µM*
CN(C)CCN(C(=O)c1ccco1)c1nc2c(F)cc(F)cc2s1 | 10% | . | . | 13 | 17%[46.1 µM]
Cc1ccc(C)c(S(=O)(=O)N2CCN(CC(=O)NC(=O)NCc3ccccc3)CC2)c1 | ? | ? | -12% | -1 | 26µM*
O/N=C/c1cccc[n+]1CCCCCC[n+]1ccccc1/C=N/O | -9% | 3% | 19% | 25 | ?
COc1cc(=O)n2c(c1C(=O)NC(C)c1ccco1)CCN(Cc1ccccc1C(F)(F)F)CC2 (centres undefined) | -10% | . | . | . | .
CCOc1ccccc1N1CCN(c2ncnc3scc(-c4ccc(OC)cc4)c23)CC1 | ? | ? | ? | -60* | -5%[46.1 µM]
CCN1C(=O)c2ccccc2Sc2ccc(C(=O)NCCC(C)C)cc21 | 15% | ? | ? | 20 | ?
CCc1ccc(C2=NNC(=Nc3cccc(S(=O)(=O)N(C)C)c3)SC2)cc1 | -7% | ? | 4.5µM* | -99* | ?
CC(C)c1ccc(N=C2N=C(N)c3ccccc32)cc1 | -25% | ? | ? | 0 | ?
CCN(CC)CCNC(=O)Nc1ccc2c(c1)N(Cc1ccccc1)C(=O)c1ccccc1S2 | -15% | ? | . | -61* | ?
COc1ccc(CN2C(=O)C(n3cccc3)c3ccccc32)cc1 (centres undefined) | . | . | . | 3 | .
CCCCCCCC(=O)N/N=C(\C)c1ccc(O)cc1O | -25% | 3% | -24% | -70* | ?
Cc1c(CCC(=O)NCCc2ccc(Cl)cc2)c(=O)oc2c(C)c(O)ccc12 | -21% | 8%[46.1 µM] | . | -7 | 5%[46.1 µM]
O=C(NC1CCN(Cc2ccccc2)CC1)C1CCN(S(=O)(=O)c2cccc3nsnc23)CC1 | ? | -2% | 8% | -62* | 22%
O=C1C(=O)N(CCN2CCOCC2)C(c2ccncc2)/C1=C(/O)c1ccc2c(c1)OCO2 (centres undefined) | 10% | 3% | 1% | 12 | 22%
C=CCNCCOCCOc1ccccc1-c1ccccc1 | -8% | . | -11% | ? | .
CCCCCCCCCCCCCCCC(=O)NC[C@@H](COP(=O)([O-])OCC[N+](C)(C)C)OCC | . | 6.5µM* | . | . | .
CCN(CC)S(=O)(=O)c1ccc2c(c1)c(=O)c(C(=O)NCc1ccccc1Cl)cn2C | -12% | ? | . | -65* | -25%[46.1 µM]
COc1ccc(C)cc1S(=O)(=O)Nc1ccc(F)cc1 | 76% | ? | -15% | 38 | 10%
CC(C)CCNCC(O)CON=C1c2ccccc2-c2ccccc21 (centres undefined) | -10% | . | 8.9µM* | -72* | .
CCc1ccc(NC(=O)CSc2nc3ccccc3nc2Cc2ccccc2OC)cc1 | -16% | . | . | 8 | -4%[46.1 µM]
CCOc1ccccc1NC(=O)c1ccc(C(=O)Nc2ccccc2OCC)nc1 | 3% | . | -4% | -64* | .
SMILES | FMDV antiviral | MARV entry inh | HCV inhibitor | HCMV inh | LASV entry inh
COc1ccc(NCc2nnc3n2CCCCC3)c(OC)c1 | -7% | . | . | -4 | -3%[46.1 µM]
Cc1ccc(Cn2ccn(CC(=O)Nc3c(C)cc(C)cc3C)c(=O)c2=O)cc1 | -10% | . | . | -32 | 19%[46.1 µM]
COc1ccc(CCc2nnc(CCC(=O)N(C)Cc3ccnc4ccccc34)o2)cc1 | ? | ? | ? | -64* | 13µM*
CCN(CC)CC(=O)Nc1ccc2c(c1)Nc1ccccc1CC2 | 4% | ? | 13µM* | 78 | -14%
CCCCCCCCn1cnc2c(N)c(C)c(C)cc21 | -28% | ? | 1.6µM* | -13 | ?
CCc1ccc(-c2csc(NC(=O)C3CC(=O)N(c4ccc5c(c4)OCCO5)C3)n2)cc1 (centres undefined) | ? | ? | 11µM* | -84* | ?
COc1ccc(-n2nnc(-c3nc(-c4cccs4)no3)c2N)cc1OC | 4% | . | . | 0 | -12%[46.1 µM]

High-throughput results (PubChem)
